Only a selection was taken, and hits are over-represented in it overall.
CHX counter: affects cycloheximide protein synthesis inhibition readout, counter-screen; max response, %; cell reporter, cycloheximide protein synthesis inhibition counterscreen; 300,000 tested, 12% active; AID 2314; in the data active = max response mostly above about 13%, no sharp cut-off; inactive = mostly below about 14%; also: read at 38.3 µM for the half of the compounds with a filed dose
Marburg entry inh: inhibitors of Marburg virus binding or cell entry; 300,000 tested, 1.8% active; Potency, µM (highest dose often 37.8 µM), usual class: inhibitors; Marburg virus pseudotyped entry inhibition, cell reporter; calls by dose curve; tested in HEK293 cells
Vaccinia Venus: vaccinia inhibition (Venus reporter); Potency, µM (top dose mostly 36.5 µM), usual class: inhibitors; 330,000 tested, 0.46% active; Vaccinia virus Venus reporter expression, fluorescence; calls by dose curve; tested in A549 cells; also: nearly all actives have a fitted effect of over 30% in size
Lassa entry inh: blocks Lassa virus binding to or entry into cells. Lassa virus pseudotype entry inhibition, cell reporter. Potency, µM (titrated, usually from 37.9 µM), hits mostly inhibitors. 300,000 tested, 1.2% active; calls by dose curve; tested in HEK293 cells; also: nearly all actives have a fitted effect of over 50% in size
Shiga toxin inh: Shiga toxin inhibition | Vero cells, Shiga toxin protein synthesis inhibition reporter | inhibition, % at 38.7 µM | 290,000 tested, 9.2% active | AID 2315; in the data active = inhibition mostly above about 28%, no sharp cut-off; inactive = mostly below about 43%
Vaccinia mCherry: inhibitors of vaccinia virus infection (mCherry reporter signal); Vaccinia virus mCherry reporter infection, fluorescence; Potency, µM (highest dose often 36.5 µM), hits mostly inhibitors; 310,000 tested, 0.63% active; calls by dose curve; tested in A549 cells; also: nearly all actives have a fitted effect of over 35% in size
Hits are given with their value; n = inactive; u = inconclusive; x = not tested or not shown; [ ] = remark or other dose.

SMILES	CHX counter	Marburg entry inh	Vaccinia Venus	Lassa entry inh	Shiga toxin inh	Vaccinia mCherry
CCC1CN(CC(=O)NC(c2ccccn2)C(F)(F)F)Cc2cc(OC)ccc2O1 (stereo unspecified)	x	x	n	x	x	n
CN(C)C(=O)c1cc(C(=O)c2c(F)cccc2F)c[nH]1	n	n	n	n	n	n
O=C(Nc1cnn(Cc2ccc(Cl)c(Cl)c2)c1)C12CC3CC(CC(C3)C1)C2	n	13µM	u	u	n	18µM
COc1ccc(NC(=O)c2cc(-c3ccccc3O)n[nH]2)cc1Cl	n	u	n	n	51.3	n
O=C(N/N=C\C=C\c1ccc2c(c1)OCO2)c1cccnc1	18	n	x	n	78	x
O=C(Nc1cccc(NC(=O)c2ccc(-c3ccc(Br)cc3)o2)c1)c1ccco1	38	u	x	u	92	x
Cc1ccc(NC(=O)N/C=C/c2ccccc2)cc1	24	n	n	n	42	x
Nc1ccccc1Nc1c(F)c(F)nc(F)c1Cl	n	n	n	n	n	u
COc1ccc(N2C(=O)CCC2=O)cc1	n	n	x	n	n	x
O=C(Nc1ccccc1)OCCOc1ccccc1	32	n	x	n	61	x
COCCCNC(=O)c1ccc2sc(C3=C[C@@H](O)[C@@H](O)[C@@H](CO)O3)nc2c1	x	x	n	x	x	n
CCOc1cccc(C2/C(=C(\O)c3ccc4c(c3)OCCO4)C(=O)C(=O)N2Cc2ccncc2)c1 (stereo unspecified)	n	n	n	n	n	n
O=C(Cc1nnc(NC(=O)c2ccccc2)s1)N/N=C/c1cccc(O)c1	13.7	n	n	u	n	n
Cc1ccccc1NC(=O)c1ccc(-c2ccc(Cl)cc2Cl)o1	20.6	n	u	n	n	x
CC1CCN(C(=O)CCCC(=O)N2CCC(C)CC2)CC1	n	x	x	x	24	x
COc1ccc(-c2c(C)nn3c(C(F)(F)F)cc(-c4ccccc4)nc23)cc1	x	n	n	n	x	n
CC(C)(C)c1ccc(/C=C/C(=O)Nc2ccc3c(c2)OCCO3)cc1	x	n	x	6.5µM	x	x
COc1cccc(/C=N/Nc2nc(-c3cccnc3)nc3ccccc23)c1	17.8	x	x	x	65.5	x
COc1ccc(CNS(=O)(=O)c2ccc(F)c(C(=O)Nc3ccccc3OC)c2)cc1	n	x	x	x	n	x
NC(=O)C1CCN(C(=O)CCSc2ccccc2)CC1	20	n	n	n	44	n
CCNc1ccc(/C=C/c2ccnc3ccccc23)cc1	x	x	n	x	x	n
CCOc1ccccc1C(=O)NCc1nc2cccnc2n1Cc1ccc(C)cc1	x	x	n	n	x	n
Cc1ccc(C)c(N2CCN(C(=O)Nc3cn(CC(C)C)c(=O)c4ccccc34)CC2)c1	x	x	n	n	x	n
Cc1cccc(C(=O)O/N=C(\N)c2ccc(Cl)cc2)c1	56	x	x	x	71	x
COc1ccc(NC(=O)Cn2c(=O)n(C(C)C)c(=O)c3oc4ccccc4c32)cc1Cl	x	x	n	n	x	n
SMILES	CHX counter	Marburg entry inh	Vaccinia Venus	Lassa entry inh	Shiga toxin inh	Vaccinia mCherry
C[C@H]1[C@@H](c2ccccc2)Oc2c(Cl)cccc2S(=O)(=O)N1Cc1ccc(Cl)cc1	x	x	x	n	x	x
COc1ccccc1CN1CC(C(=O)NCCCc2ccc(F)cc2)CCC1=O (stereo unspecified)	n	x	x	x	n	x
[O-][N+]1=c2ccc(Nc3ccccc3)cc2=NC12CCCCC2	50.8	2.24µM	u	u	88.8	u
O=C(NC1CCCC1)c1ccc2c(c1)N(Cc1c(F)cccc1Cl)C(=O)c1ccccc1S2	x	u	n	u	x	n
COc1ccc(N/C=C2/CCCCC2=O)cc1	77.9	n	x	u	129.1	x
N#C/C(=C/c1ccc(N2CCOCC2)o1)c1ccc(Br)cc1	77	n	n	n	109	x
CCC(C)NC(=O)C1CCCN(c2nc(C)cc(OC)n2)C1 (stereo unspecified)	n	n	n	n	n	x
Cc1cc2n(n1)C(c1ccccc1)Nc1ccccc1-2 (stereo unspecified)	n	n	x	u	n	x
O=C(Nc1ccc2c(c1)C(=O)OC2)c1ccc(Cl)cc1	18	n	n	n	n	n
Cc1cccc(NC(=O)c2oc3ccccc3c2NC(=O)Cc2coc3cc(C)cc(C)c23)c1	x	n	n	n	x	n
CCCc1cc(F)c(S(=O)(=O)N2CCN(S(=O)(=O)c3ccc4c(c3)OCCO4)CC2)cc1F	n	x	x	x	n	x
CCc1ccc(CNC(=O)CCCN2C(=O)CCn3nc(-c4cccn4C)cc32)cc1	x	x	n	n	x	n
COc1cccc(Nc2nc3ccccc3n3cnnc23)c1	15	x	n	x	n	n
O=C(CSc1nnc(-c2ccco2)o1)Nc1ccccc1Cl	16	x	x	x	n	x
C[C@H](NS(=O)(=O)c1ccccc1)C(=O)OCC(=O)NC(=O)Nc1ccc2c(c1)OCCO2	73.6	u	n	n	86.5	n
COC(COC(N)=O)C1=C(N2CC2)C(=O)C(C)=C(N2CC2)C1=O (stereo unspecified)	x	u	2.82µM	1.26µM	x	u
O=C(NC1CCCCNC1=O)c1ccc(Cl)cc1 (stereo unspecified)	n	n	n	n	n	x
O=P(c1ccccc1)(c1ccccc1)c1cc(Br)cc(Br)c1OCCO	n	13µM	n	n	n	u
COc1ccc(/C=N/NC(=O)c2ccoc2C)cc1COc1c(C)cccc1C	33	5.6µM	u	u	117	13µM
N/C(=N\OC(=O)CN1C(=O)c2ccccc2C1=O)c1ccc(Br)cc1	n	n	x	n	n	x
Cn1ccc(C(=O)NC(=S)Nc2ccc([N+](=O)[O-])cc2O)n1	28	x	x	x	n	x
Cc1cc(C)cc(NC(=S)N2CCC(N(C)CC3CCCO3)CC2)c1 (stereo unspecified)	n	n	n	n	n	n
CCCCOc1ccc(OCCNS(=O)(=O)N(C)C)cc1	20.5	n	n	n	n	n
CC(C)Nc1nnc(SCC(=O)Nc2ccc3c(c2)C(=O)c2ccccc2C3=O)s1	41	u	u	u	70	u
O=C(Nc1nc2cc3c(cc2s1)OCCO3)c1cccc(N2C(=O)CCC2=O)c1	20.6	x	n	x	35.7	n
SMILES	CHX counter	Marburg entry inh	Vaccinia Venus	Lassa entry inh	Shiga toxin inh	Vaccinia mCherry
C=Cc1ccc(Cn2c(C)c(C(=O)NCc3cccc([N+](=O)[O-])c3)sc2=O)cc1	x	x	n	x	x	n
Nc1ccc(C(=O)OCC(=O)N2CCOCC2)cc1[N+](=O)[O-]	31	n	x	n	57	x
Cc1nn(CC(=O)NCc2ccco2)c(C)c1[N+](=O)[O-]	n	u	n	n	n	n
COC(=O)c1c(C)[nH]c(C(C)=O)c1C	n	u	n	n	n	n
Cc1cc(NS(=O)(=O)c2ccc(NC(=O)/C=C/c3ccccc3Cl)cc2)no1	n	n	n	n	n	n
Cc1cccc(C)c1Nc1nc2ccccc2nc1NS(=O)(=O)c1ccccc1	x	n	n	n	x	n
Cc1ccc2c(c1)cc(CN(Cc1ccco1)C(=O)COc1ccccc1)c1nnnn12	26.5	u	x	u	65.4	x
CC(C)CN1C(=O)c2ccc(NC(=O)c3ccco3)cc2C1=O	48.6	u	n	n	61.2	n
Cc1ccccc1C(=O)c1cccn1CC(=O)NCc1ccccc1	26.2	u	n	n	30.3	n
O=C(c1csc(Nc2ccccc2Cl)n1)N1CCCC1	53.4	u	n	n	108.1	n
O=C(COc1ccc(Cl)cc1)NC1CCSC1=O (stereo unspecified)	19.2	n	n	n	53.4	x
Cc1ccccc1NC(=O)c1ccco1	n	x	x	x	x	x
C#CCOCCOCCOCCNc1nc(N2CCN(C(=O)CCCCCCCCCCNC(=O)[C@@H](CCSC)n3cc(CCO)nn3)CC2)nc(N2CCN(C(=O)CCCCCCCCCCNC(=O)[C@H](CCCN=C(N)N)n3cc(C[C@@H](C)CC)nn3)CC2)n1	x	x	10µM	x	x	u
O=C(NC(=S)Nc1ncc(Br)cc1Br)c1cncc(Br)c1	n	n	x	n	n	x
